Laboratory results reported in PubChem BioAssay.
Activity calls are given as the source filed them. No rule for the calls is given here.

biological target: Pantothenate synthetase (Mycobacterium tuberculosis (strain ATCC 25618 / H37Rv)) (UniProt P9WIL5); experiment: Recombinant Mtb pantothenate synthetase (PanC) inhibitors, coupled enzyme, confirmatory (AID 375); conditions: coupled enzyme assay; at 10 µM, hits give high values;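 also: 0% = full reaction with vehicle and 100% = no enzyme background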
Sequence (P9WIL5 whole entry, looked up): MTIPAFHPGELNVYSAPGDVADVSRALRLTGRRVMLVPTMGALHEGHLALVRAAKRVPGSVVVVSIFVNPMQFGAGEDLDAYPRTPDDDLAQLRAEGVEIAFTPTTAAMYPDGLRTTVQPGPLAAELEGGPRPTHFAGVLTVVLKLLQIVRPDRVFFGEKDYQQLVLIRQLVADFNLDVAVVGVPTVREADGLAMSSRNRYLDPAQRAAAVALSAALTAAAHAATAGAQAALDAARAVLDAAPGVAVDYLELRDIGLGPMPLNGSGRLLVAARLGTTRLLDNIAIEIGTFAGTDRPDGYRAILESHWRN

Structure (SMILES) | inhibition
CCOC(=O)C1=C(C)N(C)C(=O)NC1c1cccc(O)c1 (stereo not given) | 0% (inactive)
CN1/C(=C\C(=O)Nc2cccnc2)c2ccccc2CC1(C)C | 3% (inactive)
CN(C)c1cccc(N=C2C=C(N3CCOCC3)CC(C)(C)C2)c1 | 0% (inactive)
CCCCC(NS(=O)(=O)c1ccc(OC)cc1)C(=O)O (stereo not given) | 0% (inactive)
CC(C)C(NC(=O)OCc1ccccc1)C(=O)OCC(=O)NCc1ccco1 (stereo not given) | 7% (inactive)
CCN(C(C)=O)c1nnc(CSc2nc3ccccc3s2)s1 | 5% (inactive)
CC1CCN(S(=O)(=O)c2ccc(Br)s2)CC1 | 0% (inactive)
COc1ccccc1C(=O)Nc1ccccc1C(=O)N1CCCC1 | 1% (inactive)
NC(N)=NC(=O)c1nc(Cl)c(N)nc1N | 0% (inactive)
CC(C)(C)Nc1nc(OCC(F)(F)F)nc(OCC(F)(F)F)n1 | 0% (inactive)
Cc1cc(NC(=O)CCCC(=O)Nc2ccc(F)cc2)no1 | 4% (inactive)
O=S(=O)(Nc1ccn(-c2ccccc2)n1)c1ccc(Br)cc1 | 0% (inactive)
CC[C@]1(O)C[C@@H]2CN(CCc3c([nH]c4ccccc34)[C@@](C(=O)OC)(c3cc4c(cc3OC)N(C)[C@H]3[C@@](O)(C(=O)OC)[C@H](OC(C)=O)[C@]5(CC)C=CCN6CC[C@]43[C@@H]65)C2)C1 | 0% (inactive)
COC(=O)c1ccc2c(c1)C(=O)N(C1CCCCC1)C2=O | 9% (inactive)
CCOC(=O)COc1ccc(S(=O)(=O)Nc2ccc3c(c2)OCO3)cc1 | 2% (inactive)
CCOC(=O)CSc1nc2cc(C(=O)NCc3ccco3)ccc2c(=O)n1-c1ccc(F)cc1 | 3% (inactive)
Cn1c(CNc2nc(-c3ccccc3)cs2)nnc1SCC(=O)N1CCc2ccccc21 | 0% (inactive)
Cc1nc(NCc2ccco2)c2oc3ccccc3c2n1 | 4% (inactive)
O=C(CCn1cccc1)N1CCc2ccccc21 | 0% (inactive)
COC(=O)C1=C(C)NC(=O)C1(NC(=O)CN1CCCC1=O)C(F)(F)F (stereo not given) | 5% (inactive)

Structure (SMILES) | inhibition
Cn1c(C(=O)NCCC2=CCCCC2)cc2c(=O)n3ccccc3nc21 | 0% (inactive)
C/C(=C\C(=O)c1ccc(F)cc1)Nc1ccc(N2CCOCC2)cc1 | 0% (inactive)
Cc1cc(C)c2c(CC(=O)NCc3ccco3)coc2c1 | 0% (inactive)
CN(C)CCCOC(=O)CCc1ccccc1 | 0% (inactive)
COC(=O)COc1cccc(NC(=O)COc2ccccc2)c1 | 2% (inactive)
COc1ccc(C(F)(F)F)cc1NC(=O)c1nc2nc(C)cc(C(F)F)n2n1 | 1% (inactive)
Cc1c(C2Nc3ccccc3NC3=C2C(=O)CC(C)(C)C3)cnn1C (stereo not given) | 2% (inactive)
CN(C)CCCN1c2ccccc2CCc2ccccc21 | 2% (inactive)
CC(=O)Nc1ccccc1OCc1nnc(-c2cccs2)o1 | 0% (inactive)
Cc1ccc(-c2noc(C3CCCN(C(=O)c4ccccc4)C3)n2)o1 (stereo not given) | 0% (inactive)
C[C@]12CCC(=O)C=C1CC[C@@H]1[C@@H]2C(=O)C[C@@]2(C)[C@H]1CC[C@]2(O)C(=O)CO | 0% (inactive)
Cc1cc(NCCN(C)C)n2nc(-c3cccs3)cc2n1 | 0% (inactive)
O=C(C1CC1)N1CCc2cc(Br)cc(S(=O)(=O)N3CCOCC3)c21 | 3% (inactive)
O=C(NC1CC2CCC1C2)c1ccc(CN2CCOCC2)cc1 (stereo not given) | 5% (inactive)
Cn1c(=O)c2c(nc(NCC3CCCO3)n2C)n(C)c1=O (stereo not given) | 0% (inactive)
CCc1nnc2sc(-c3cc(-c4ccccc4)nc4ccccc34)nn12 | 3% (inactive)
Cc1csc(NC(=O)c2ccccc2C(=O)O)n1 | 5% (inactive)
C=CCc1c(C)nc(SC)nc1Nc1ccc(C(=O)O)cc1 | 6% (inactive)
COc1ccccc1OCc1ccc(C(=O)OCC2CCCO2)o1 (stereo not given) | 0% (inactive)
COc1ccccc1NC(=O)c1ccc(NC(=O)CSc2nnnn2C)cc1 | 1% (inactive)
